Measured values from PubChem BioAssay.
Activity calls are given as the source filed them.

How the values were obtained:
[1] = binders of probe aFSTL3 on microarray, primary screen, stem cell growth factor project, biochemical, small-molecule microarray, fluorescence 635/667 (AID 1064); details: higher = more signal;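 further: measures binding of the biotinylated anti-FSTL3 antibody to printed compounds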
[2] = binders from COS7 lysate, DM2A8 probe, primary screen, torsin A project, cell lysate, small-molecule microarray, fluorescence 635/667 (AID 1065); details: higher = more signal, COS7 lysate expressing mutant human TOR1A
[3] = binders of probe aFGF2 on microarray, primary screen, stem cell growth factor project, biochemical, small-molecule microarray, fluorescence 635/667 (AID 1067); details: higher = more signal;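 further: measures binding of biotinylated aFGF2 protein to printed compounds on slides; z-score merges feature fluorescence and signal-to-noise across triplicate slides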
[4] = binders of probe aFGF10 on microarray, primary screen, stem cell growth factor project, biochemical, small-molecule microarray, fluorescence 635/667 (AID 1071); details: higher = more signal;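 further: score merges 667 nm spot intensity and signal to noise from triplicate slides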
[5] = biological target: Neurogenic locus notch homolog protein 2 (Homo sapiens) (UniProt Q04721); assay: Notch2 binders on small-molecule microarrays, primary screen, biochemical, small-molecule microarray, 635 nm fluorescence, stem cell growth factors (AID 1073); details: Notch2 binding, higher = more signal
[6] = biological target: Pro-neuregulin-1, membrane-bound isoform (Homo sapiens) (UniProt Q02297); assay: NRG1 binders on small-molecule microarrays, primary screen, psychiatric disease protein project, biochemical, small-molecule microarray, fluorescence 635/667 (AID 1075); details: NRG1 binding, 635 nm fluorescence, higher = more signal;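 further: score combines 667 nm spot fluorescence with signal to noise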
[7] = test system: Neuregulin-1 EGF-like domain; assay: binders of neuregulin-1 EGF-like domain, primary screen, biochemical, small-molecule microarray, 635 nm fluorescence (AID 1081); details: small-molecule microarray binding, higher = more signal;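 further: binding of the protein to compounds printed on small-molecule microarray slides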
[8] = FRG1 promoter luciferase signal modulators, primary screen, FRG1 inhibition for FSHD, cell-based, C2C12 myotubes, firefly/Renilla luciferase, luminescence (AID 1084); details: higher = more signal, called active from +8 up or from −8 down
[9] = binders of probe aFST on microarray, primary screen, stem cell growth factor project, biochemical, small-molecule microarray, fluorescence 635/667 (AID 1086); details: higher = more signal;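 further: score merges 667 nm fluorescence with signal-to-noise of each printed compound spot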
[10] = binders of probe aHhip on microarray, primary screen, stem cell growth factor project, biochemical, small-molecule microarray, fluorescence 635/667 (AID 1087); details: higher = more signal;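 further: score merges spot fluorescence at 667nm with spot signal to noise ratio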
[11] = test system: PRMT1 (protein arginine N-methyltransferase 1); assay: PRMT1 binders on small-molecule microarrays, primary screen, biochemical, small-molecule microarray, 635 nm fluorescence (AID 1088); details: small-molecule microarray binding, higher = more signal;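 further: binding of Prmt1 protein to compounds spotted on small-molecule microarray slides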
[12] = yeast growth modulation, basal conditions, primary screen, YJM789 clinical isolate, OD600, 24 h (AID 1089);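 further: growth of clinical yeast isolate S. cerevisiae YJM 789 seeded 1000 cells per well; test concentration not given here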; details: S. cerevisiae YJM789 growth, higher = more signal, called active from +8 up or from −8 down
[13] = fission yeast growth modulation, primary screen, strain 972, OD600, 24 h, no modulator (AID 1090);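 further: basal condition with compound alone and no growth modifier present; test concentration not given here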; details: S. pombe 972 growth, higher = more signal, called active from +8 up or from −8 down
[14] = S. cerevisiae growth modulation with rapamycin, primary screen, strain BY4716, OD600, 96 h (AID 1091); details: higher = more signal, called active from +8 up or from −8 down; further: test concentration not given here
[15] = biological target: Torsin-1A-interacting protein 2 (Homo sapiens) (UniProt Q8NFQ8); assay: LULL1 binders on small-molecule microarray, primary screen, cell lysate, human LULL1 lysate, 635/667 nm fluorescence (AID 1092); details: hLULL1 lysate binding, 635 nm fluorescence, higher = more signal;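 further: probe is lysate of COS7 cells overexpressing human LULL1; score merges per-feature 667 nm fluorescence with signal-to-noise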
[16] = E. coli growth modulation, two-sided OD650, primary screen, E. coli filamentation project, strain DRC41, 24 h (AID 1093); details: OD650, 24 h, higher = more signal, called active from +8 up or from −8 down;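 further: MC1000 strain lacking acrAB efflux and sulA so SOS filamentation is blocked; test concentration not given here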
[17] = small-molecule microarray binders of probe aLefty2, primary screen, biochemical, biotinylated probe, 635/667 nm fluorescence (AID 1094); details: higher = more signal;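 further: score merges spot fluorescence near 667 nm with spot signal-to-noise ratio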
[18] = test system: Noggin (protein binding on small-molecule microarray); assay: Noggin binders on small-molecule microarray, primary screen, biochemical, 635/667 nm fluorescence (AID 1095); details: 635 nm fluorescence, higher = more signal;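 further: score merges 667 nm feature fluorescence with signal to noise over triplicate slides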
[19] = biological target: Neurogenic locus notch homolog protein 3 (Homo sapiens) (UniProt Q9UM47); assay: NOTCH3 binders on small-molecule microarray, primary screen, biochemical, 635/667 nm fluorescence (AID 1096); details: NOTCH3 binding, 635 nm fluorescence, higher = more signal
[20] = small-molecule microarray binders of probe aEGFR, primary screen, biochemical, biotinylated probe, 635/667 nm fluorescence (AID 1097); details: higher = more signal;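 further: probe is a biotinylated anti-EGFR antibody binding compounds printed on slides; score combines fluorescence near 667 nm and signal to noise of each spot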

Neurogenic locus notch homolog protein 3 (Homo sapiens), sequence (Q9UM47 whole entry, looked up): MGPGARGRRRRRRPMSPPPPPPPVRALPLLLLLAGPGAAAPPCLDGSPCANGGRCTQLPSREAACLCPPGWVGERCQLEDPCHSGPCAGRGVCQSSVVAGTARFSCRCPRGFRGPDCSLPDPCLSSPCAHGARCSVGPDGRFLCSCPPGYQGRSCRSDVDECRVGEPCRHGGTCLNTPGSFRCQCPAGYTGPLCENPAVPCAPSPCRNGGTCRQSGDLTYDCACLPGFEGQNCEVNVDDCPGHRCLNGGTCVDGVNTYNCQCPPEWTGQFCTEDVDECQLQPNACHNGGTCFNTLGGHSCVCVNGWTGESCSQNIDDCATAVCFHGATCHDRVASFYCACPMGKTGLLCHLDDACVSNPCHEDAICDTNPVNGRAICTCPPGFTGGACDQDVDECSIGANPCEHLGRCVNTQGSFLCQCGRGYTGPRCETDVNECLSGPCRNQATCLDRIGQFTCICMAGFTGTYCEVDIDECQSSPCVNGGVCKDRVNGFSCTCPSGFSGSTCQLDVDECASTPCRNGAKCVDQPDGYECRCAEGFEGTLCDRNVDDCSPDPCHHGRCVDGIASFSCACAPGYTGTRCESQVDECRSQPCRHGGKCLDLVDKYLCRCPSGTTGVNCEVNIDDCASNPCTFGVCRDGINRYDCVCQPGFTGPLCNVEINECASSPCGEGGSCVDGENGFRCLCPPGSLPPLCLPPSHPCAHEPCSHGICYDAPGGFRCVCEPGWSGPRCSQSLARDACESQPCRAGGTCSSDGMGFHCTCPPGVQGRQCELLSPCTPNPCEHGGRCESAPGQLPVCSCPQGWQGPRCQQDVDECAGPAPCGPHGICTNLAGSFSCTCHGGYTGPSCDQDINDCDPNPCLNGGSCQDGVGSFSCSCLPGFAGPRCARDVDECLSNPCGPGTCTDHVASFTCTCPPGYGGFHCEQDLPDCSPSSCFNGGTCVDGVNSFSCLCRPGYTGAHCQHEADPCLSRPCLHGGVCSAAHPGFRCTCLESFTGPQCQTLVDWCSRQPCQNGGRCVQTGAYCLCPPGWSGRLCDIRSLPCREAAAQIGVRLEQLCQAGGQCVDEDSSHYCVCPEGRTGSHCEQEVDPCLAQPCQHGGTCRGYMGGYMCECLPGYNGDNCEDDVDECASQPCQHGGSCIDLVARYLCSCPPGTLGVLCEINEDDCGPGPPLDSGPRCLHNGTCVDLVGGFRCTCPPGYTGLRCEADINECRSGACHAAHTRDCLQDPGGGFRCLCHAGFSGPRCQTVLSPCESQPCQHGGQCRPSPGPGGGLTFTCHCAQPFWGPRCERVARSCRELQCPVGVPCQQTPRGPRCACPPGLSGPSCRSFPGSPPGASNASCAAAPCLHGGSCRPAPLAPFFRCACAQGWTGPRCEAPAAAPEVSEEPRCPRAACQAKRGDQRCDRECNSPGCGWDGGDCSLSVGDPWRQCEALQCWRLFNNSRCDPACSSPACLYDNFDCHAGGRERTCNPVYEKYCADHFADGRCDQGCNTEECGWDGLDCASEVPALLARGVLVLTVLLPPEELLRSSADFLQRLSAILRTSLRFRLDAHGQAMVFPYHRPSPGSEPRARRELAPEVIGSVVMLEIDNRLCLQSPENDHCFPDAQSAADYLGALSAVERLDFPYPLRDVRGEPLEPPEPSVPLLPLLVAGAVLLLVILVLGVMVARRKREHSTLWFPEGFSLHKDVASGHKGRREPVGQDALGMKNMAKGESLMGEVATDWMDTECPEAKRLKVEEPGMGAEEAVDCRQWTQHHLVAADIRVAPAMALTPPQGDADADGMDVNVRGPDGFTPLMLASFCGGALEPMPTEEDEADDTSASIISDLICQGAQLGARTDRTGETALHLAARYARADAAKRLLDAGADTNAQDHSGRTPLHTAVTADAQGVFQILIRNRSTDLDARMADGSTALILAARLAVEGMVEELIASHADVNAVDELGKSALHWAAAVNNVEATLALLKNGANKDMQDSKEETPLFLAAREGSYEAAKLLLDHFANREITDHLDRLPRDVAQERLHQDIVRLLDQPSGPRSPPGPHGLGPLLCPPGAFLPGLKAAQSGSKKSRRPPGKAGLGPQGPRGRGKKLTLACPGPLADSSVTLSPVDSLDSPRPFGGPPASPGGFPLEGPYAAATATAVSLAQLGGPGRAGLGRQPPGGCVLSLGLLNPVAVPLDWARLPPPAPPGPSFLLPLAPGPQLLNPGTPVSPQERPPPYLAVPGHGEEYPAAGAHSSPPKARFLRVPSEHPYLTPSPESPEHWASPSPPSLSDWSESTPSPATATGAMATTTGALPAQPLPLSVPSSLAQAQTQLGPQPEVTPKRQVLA
Neurogenic locus notch homolog protein 2 (Homo sapiens), sequence (Q04721 whole entry, looked up, canonical isoform): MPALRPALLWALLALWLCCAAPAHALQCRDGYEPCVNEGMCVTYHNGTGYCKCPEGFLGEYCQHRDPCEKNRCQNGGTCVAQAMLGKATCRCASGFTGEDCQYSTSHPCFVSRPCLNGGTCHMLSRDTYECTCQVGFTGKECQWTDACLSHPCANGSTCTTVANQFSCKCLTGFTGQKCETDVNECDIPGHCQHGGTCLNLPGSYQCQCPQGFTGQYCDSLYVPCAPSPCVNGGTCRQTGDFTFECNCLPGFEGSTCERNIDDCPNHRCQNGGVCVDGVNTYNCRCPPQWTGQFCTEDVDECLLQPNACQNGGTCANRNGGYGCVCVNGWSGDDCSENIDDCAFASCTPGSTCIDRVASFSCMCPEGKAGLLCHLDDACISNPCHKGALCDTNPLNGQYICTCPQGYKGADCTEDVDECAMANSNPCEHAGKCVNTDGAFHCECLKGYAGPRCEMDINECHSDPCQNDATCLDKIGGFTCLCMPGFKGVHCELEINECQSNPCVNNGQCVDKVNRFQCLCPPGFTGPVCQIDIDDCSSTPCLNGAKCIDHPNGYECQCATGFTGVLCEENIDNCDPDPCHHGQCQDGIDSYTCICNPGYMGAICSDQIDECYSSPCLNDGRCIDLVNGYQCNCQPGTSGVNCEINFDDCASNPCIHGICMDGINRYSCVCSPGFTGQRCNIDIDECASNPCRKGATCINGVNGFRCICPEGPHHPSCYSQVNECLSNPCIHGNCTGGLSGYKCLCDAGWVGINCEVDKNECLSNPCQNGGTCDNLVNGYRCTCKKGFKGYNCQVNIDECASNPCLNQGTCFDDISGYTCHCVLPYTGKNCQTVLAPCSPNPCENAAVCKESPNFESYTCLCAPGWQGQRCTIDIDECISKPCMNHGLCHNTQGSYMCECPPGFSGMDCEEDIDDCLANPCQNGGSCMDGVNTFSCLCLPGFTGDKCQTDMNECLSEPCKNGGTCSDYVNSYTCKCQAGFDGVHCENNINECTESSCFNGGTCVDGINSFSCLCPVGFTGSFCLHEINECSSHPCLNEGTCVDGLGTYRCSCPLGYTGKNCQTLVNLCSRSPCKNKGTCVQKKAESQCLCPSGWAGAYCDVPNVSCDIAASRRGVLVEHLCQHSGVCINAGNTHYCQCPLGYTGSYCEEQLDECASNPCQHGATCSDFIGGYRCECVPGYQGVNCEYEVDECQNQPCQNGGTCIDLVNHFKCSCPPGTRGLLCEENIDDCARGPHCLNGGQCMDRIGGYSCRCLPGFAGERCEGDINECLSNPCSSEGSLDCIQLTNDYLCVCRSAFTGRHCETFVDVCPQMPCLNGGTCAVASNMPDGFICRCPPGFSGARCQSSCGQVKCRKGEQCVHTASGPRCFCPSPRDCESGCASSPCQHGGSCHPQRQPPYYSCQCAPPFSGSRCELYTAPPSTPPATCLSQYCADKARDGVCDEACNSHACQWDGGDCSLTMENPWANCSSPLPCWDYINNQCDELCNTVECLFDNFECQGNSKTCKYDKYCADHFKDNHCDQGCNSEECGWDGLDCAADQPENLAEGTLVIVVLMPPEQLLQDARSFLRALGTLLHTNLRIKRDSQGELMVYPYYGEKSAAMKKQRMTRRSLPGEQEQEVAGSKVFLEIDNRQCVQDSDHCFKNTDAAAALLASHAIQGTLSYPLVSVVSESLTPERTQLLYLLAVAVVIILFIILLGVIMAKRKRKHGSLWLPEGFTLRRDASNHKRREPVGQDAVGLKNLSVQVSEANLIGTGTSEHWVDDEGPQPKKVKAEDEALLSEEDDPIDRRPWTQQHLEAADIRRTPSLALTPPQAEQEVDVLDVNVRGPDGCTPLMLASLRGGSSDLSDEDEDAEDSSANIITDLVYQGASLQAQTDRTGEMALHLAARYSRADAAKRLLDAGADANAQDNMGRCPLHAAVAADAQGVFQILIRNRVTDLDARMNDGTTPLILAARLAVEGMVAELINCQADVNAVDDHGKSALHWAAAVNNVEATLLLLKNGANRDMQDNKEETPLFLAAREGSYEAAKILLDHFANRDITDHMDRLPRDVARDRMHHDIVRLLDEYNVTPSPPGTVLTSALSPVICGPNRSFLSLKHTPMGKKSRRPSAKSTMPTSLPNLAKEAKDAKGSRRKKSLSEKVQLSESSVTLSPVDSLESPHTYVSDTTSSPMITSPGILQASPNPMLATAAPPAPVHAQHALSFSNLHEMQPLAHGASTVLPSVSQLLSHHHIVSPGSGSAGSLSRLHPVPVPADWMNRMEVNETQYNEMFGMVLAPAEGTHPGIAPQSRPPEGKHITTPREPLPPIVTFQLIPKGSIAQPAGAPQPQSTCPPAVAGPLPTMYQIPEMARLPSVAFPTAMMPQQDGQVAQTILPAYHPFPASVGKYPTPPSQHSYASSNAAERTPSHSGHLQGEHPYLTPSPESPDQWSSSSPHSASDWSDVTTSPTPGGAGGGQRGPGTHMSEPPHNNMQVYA

Row | Structure (SMILES) | composite z-score [1] | composite z-score [2] | composite z-score [3] | composite z-score [4] | composite z-score [5] | composite z-score [6] | composite z-score [7] | z-score [8] | composite z-score [9] | composite z-score [10] | composite z-score [11] | z-score [12] | z-score [13] | z-score [14] | composite z-score [15] | z-score [16] | composite z-score [17] | composite z-score [18] | composite z-score [19] | composite z-score [20]
1 | CC(C)(C)N1CC=CC23O[C@@H]4C=CCOC(=O)[C@@H]4[C@H]2C(=O)N(CCCO)[C@@H]3C1=O (stereo not given in full) | 0.698 | -0.182 | -0.199 | -0.838 | -1.54 | -0.475 | 1.08 | 0.619 (inactive) | -1 | -0.0994 | -0.768 | 0.149 (inactive) | 0.0155 (inactive) | -0.288 (inactive) | -0.558 | 1.27 (inactive) | -0.147 | -1.62 | -1.54 | -0.314
2 | CC(C)(C)OC(=O)CC[C@]1(C(=O)N2CCOCC2)N=C(c2ccc(OCCCO)cc2)O[C@H]1c1ccccc1 | -0.209 | 0.177 | -0.0601 | 0.724 | 0.819 | 0.526 | 0.548 | -2.64 (inactive) | 0.534 | 0.0695 | 0.587 | 0.0164 (inactive) | -0.988 (inactive) | -0.439 (inactive) | 2.52 | 0.961 (inactive) | 0.0038 | 1.26 | 0.348 | -0.0656
3 | C=C(/C(=C/C[C@@H](OC(=O)c1ccncc1)c1ccccc1OCCO)c1cc(C(=O)OC)ccc1OC)C(C)C | -0.259 | 0.584 | -0.0352 | 0.533 | 0.311 | 0.878 | 1.1 | -1.31 (inactive) | 0.586 | 0.0854 | 1.56 | 0.381 (inactive) | -0.633 (inactive) | -0.338 (inactive) | 3.07 | 0.616 (inactive) | -0.0155 | 0.88 | 1.01 | -0.0353
4 | COC(=O)[C@@]1(Cc2ccc(OC)cc2)[C@H]2c3cc(C(=O)N(C)C)n(Cc4ccccc4)c3C[C@H]2CN1C(=O)c1ccccc1 | 0.342 | 0.0293 | -0.0066 | 0.0679 | 0.571 | 1.11 | 0.828 | -1.53 (inactive) | 1.06 | -0.0597 | -0.0018 | 0.0364 (inactive) | -0.55 (inactive) | -1.42 (inactive) | 1.84 | -0.869 (inactive) | 0.0241 | 0.337 | 0.0263 | -0.254
5 | C=CCOC(=O)[C@@H]1[C@H]2C(=O)O[C@H](c3ccccc3)[C@H](c3ccccc3)N2[C@H](c2ccc(OCCOC(=O)[C@H]3C[C@H]4C(=O)N[C@@H](CC(C)C)C(=O)N4[C@H]3c3ccc(O)cc3)cc2)[C@@]12C(=O)Nc1ccc(I)cc12 | 0.054 | 1.42 | 0.0333 | 0.868 | 0.718 | 0.535 | 1.35 | -0.477 (inactive) | 0.496 | -0.0994 | 1.54 | 0.157 (inactive) | 1.11 (inactive) | 2.65 (inactive) | 2.75 | 0.574 (inactive) | -0.0229 | 1.81 | 1.06 | 0.0582
